In all, about 5,800 sequences were measured (“enrichment r”: median about 0.68, highest 2% from about 11 on). The list is a sample of the results.
B1: ENSG00000127995:stop:overlap|stop_codon|ENSG00000127995|stop_codon|NA|stop_codon (ssRNA)
RNA: GGGAGUUCUACAGUCCGACGAUCUAGCUGCAUUUUUUUGUGGACUCCUCAUCUUAUCAUCCAUUCAAGAUAAAUCAAAACAUUAGGUUCCAAAAAUUCUAAAAAACCUAAACUCUUCAGGCUACCUUUGUGUGUCUCUAGAAGCAACAGAGGAUUGAGCAUCA
B2: chr12:13219749:13219850:+|3pUTR|ENSG00000134531|unk|total|mutant (ssRNA)
RNA: GGGAGUUCUACAGUCCGACGAUCACAACAGUGGAUGGGGAGGAAGAACAGACUUUUGAGCUCUUCCCAAUACCGGAAUGUGUCCGUUCUAAAAAUUUUCUUAAGUUGUUUGCUUGGAACUCAGAGUAUAUUUUUCCAUACGAACAACAGAGGAUUGAGCAUCA
B3: chr10:128098466:128098636:-|3pUTR|ENSG00000148773|msi1|total|mutant (ssRNA)
RNA: GGGAGUUCUACAGUCCGACGAUCUCCUUUCCUUUCUGAAAAUAAAGUUUUGUGCUUUGGAGAAUGACUCGUGAGCACAUCUUCCGGGACCAAGAGUGACUUUCUGUAAGGAGUGACUCGUGGCUUGCCUUGGUCUCUUGGGAACAACAGAGGAUUGAGCAUCA
B4: chr7:137014887:137014989:+|CDS|ENSG00000181072|unk|total|mutant (ssRNA)
RNA: GGGAGUUCUACAGUCCGACGAUCGCUACUUGGCUACUGAUCCGAGAACGCAAAAUGAAUAACUCAACAAACUCCUCUAACAACCGCCUGGCUCUUACAAGUCCUUAUAAGACAUUUGAAGUGGUGUUUAUUGUCCUGGUGGCUCAACAGAGGAUUGAGCAUCA
B5: chr17:8173470:8173636:-|3pUTR|ENSG00000179029|msi1|total|mutant (ssRNA)
RNA: GGGAGUUCUACAGUCCGACGAUCUGUUUGUCUGUAUCGUCAGGUGGGAUAAUCCUUACCUGUUCCUCCUCCGGAGGGCAGAUCCGAACAUGAUGAUUGGAGAUGCAUGAAACGUGAUUAACGUCUCUGCGUAAUCAGGACUUGCAACAGAGGAUUGAGCAUCA
B6: ENSG00000124766:be:win_3601|3pUTR|ENSG00000124766|bound_else_gene|NA|bound_elsewhere_windowed (ssRNA)
RNA: GGGAGUUCUACAGUCCGACGAUCUGUACUGCGUUUUUCAUUCUUGUAUUUGACUAUUUAAUCCUUUCUACUUGUCGCUAAAUAUAAUUGUUUUAGUCUUAUGGCAUGAUGAUAGCAUAUGUGUUCAGGUUUAUAGCUGUUGUGCAACAGAGGAUUGAGCAUCA
B7: ENSG00000198589:be:win_7751|CDS|ENSG00000198589|bound_else_gene|NA|bound_elsewhere_windowed (ssRNA)
RNA: GGGAGUUCUACAGUCCGACGAUCAAGUGCAUUCCCAGUGCUUUGUCAUCACUUCAGACAACCGCUAUAUUCUCGUCUGUGGCUUCUGGGAUAAAAGUUUCAGAGUCUAUUCUACAGACACAGGAAGAUUGAUCCAAGUGGUGUCAACAGAGGAUUGAGCAUCA
B8: ENSG00000198589:be:win_2051|CDS|ENSG00000198589|bound_else_gene|NA|bound_elsewhere_windowed (ssRNA)
RNA: GGGAGUUCUACAGUCCGACGAUCUACUGACUAUGCAUGAGGAUGACAAUCUAAUGGAUGUCCUACAGCUGCUUGUUGCAUUAAUGUCAGAACACCCUAACUCUAUGAUUCCUGCUUUUGACCAAAGGAAUGGGUUACGUGUUACAACAGAGGAUUGAGCAUCA
B9: chr17:42842016:42842117:+|3pUTR|ENSG00000131467|msi1|FALSE|unique (ssRNA)
RNA: GGGAGUUCUACAGUCCGACGAUCUUACUGUUUCUUUCCUCUGUGGGGCAUUGGAUCCUCCCACAGUUGCCCUGGUGAUGACUUAGGGCUUCCCAUCUGUGUACAUCCCACUUUGAAUCUUGAUCGUGACAAGAAAUACCUUAGCAACAGAGGAUUGAGCAUCA
B10: chr6:132296306:132296407:-|3pUTR|ENSG00000079931|msi1|FALSE|unique (ssRNA)
RNA: GGGAGUUCUACAGUCCGACGAUCAUGGGAAACAUAGAAAUGGUAUGUAUUAAUAACUGAUCAUAGGCUGAGGAGAAAAAAUGUAGCUGGCUGCAAACCCAGUGCUGUGAGGUGACUUAUAUGAGGUUCCAGAUCAAAGACAGGCAACAGAGGAUUGAGCAUCA
B11: chr2:69942770:69942871:+|3pUTR|ENSG00000059728|unk|total|mutant (ssRNA)
RNA: GGGAGUUCUACAGUCCGACGAUCUGUUUCCAGAUGUUUCUUUAUGUAAAUAUGACGCCAAUGUAAAUCCUGUGUCAAGAUCACCGAGAAUGGUGCUUUUUACUACAGUCCGCACAUGCAUUUUCCGAAACUACUACAUGUUUUCAACAGAGGAUUGAGCAUCA
B12: ENSG00000107863:be:win_51|CDS|ENSG00000107863|bound_else_gene|NA|bound_elsewhere_windowed (ssRNA)
RNA: GGGAGUUCUACAGUCCGACGAUCCAAGGCCUGCGAGGUCUCAAAAAAUAAAGAUGGAAAAGAACAAAGUGAAACUGUAUCACUGUCUGAAGAUGAAACAUUCUCCUGGCCAGGUCCCAAAACAGUUACGUUGAAAAGAACAUCCAACAGAGGAUUGAGCAUCA

Molecular target: T1, UNK ZnF1-6 (called full-length) (human, UniProt Q9C0B0 30-357)
T1 sequence: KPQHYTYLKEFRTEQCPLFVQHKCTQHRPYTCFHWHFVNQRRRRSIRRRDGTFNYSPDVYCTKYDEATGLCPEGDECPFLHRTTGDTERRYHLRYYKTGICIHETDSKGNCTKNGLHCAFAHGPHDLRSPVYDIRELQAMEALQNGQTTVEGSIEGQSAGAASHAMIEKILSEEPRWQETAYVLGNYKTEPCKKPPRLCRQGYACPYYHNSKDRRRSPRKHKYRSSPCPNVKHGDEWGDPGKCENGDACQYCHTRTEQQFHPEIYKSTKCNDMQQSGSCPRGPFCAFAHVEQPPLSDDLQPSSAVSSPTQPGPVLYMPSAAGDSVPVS
Test: nsRBNS (natural sequence RNA bind-n-seq); RBNS binding buffer (assumed for nsRBNS): 25 mM Tris pH 7.5, 150 mM KCl, 3 mM MgCl2, 0.01% Triton X-100, 500 ug/ml BSA, 20 U/ml SUPERase-In, 4 C; UNK is unkempt and MSI1 is Musashi-1; names of the RNAs are library labels; protein concentration not given here; high values mean tight binding

Row | Binder | binding signal [enrichment R]
1 | B1 | 0.828
2 | B2 | 0.58
3 | B3 | 0.483
4 | B4 | 0.461
5 | B5 | 0.686
6 | B6 | 0.795
7 | B7 | 0.285
8 | B8 | 0.35
9 | B9 | 0.557
10 | B10 | 0.863
11 | B11 | 0.355
12 | B12 | 0.505

Source: paper PMC12136788
